# Test results from PubChem BioAssay AID720509 (The Scripps Research Institute Molecular Screening Center, 2013).
# About 760 (0.21%) of roughly 370,000 compounds were called active.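 Rule for the calls: active = inhibition above a per-campaign cutoff: mean of compounds within control limits plus 3 SD (cut at about 15% in these data); inactive = the rest.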 This excerpt belongs to a sample that is enriched for actives.
# Target: Fibrinogen beta chain (Homo sapiens) (UniProt P02675)
# Test: inhibitors of Tn6 peptide binding to fibrin DD(E), primary screen, biochemical, fluorescence polarization, human fibrin, Tn6 probe (AID 720509);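 note: 0% = median of all compound wells on the plate and 100% = blocking peptide control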
# Details: Fibrin DD(E) TRITC-Tn6 fluorescence polarization displacement; at 8.3 µM; active compounds read high
# Chain of Fibrinogen beta chain (Homo sapiens) (P02675 whole entry, looked up): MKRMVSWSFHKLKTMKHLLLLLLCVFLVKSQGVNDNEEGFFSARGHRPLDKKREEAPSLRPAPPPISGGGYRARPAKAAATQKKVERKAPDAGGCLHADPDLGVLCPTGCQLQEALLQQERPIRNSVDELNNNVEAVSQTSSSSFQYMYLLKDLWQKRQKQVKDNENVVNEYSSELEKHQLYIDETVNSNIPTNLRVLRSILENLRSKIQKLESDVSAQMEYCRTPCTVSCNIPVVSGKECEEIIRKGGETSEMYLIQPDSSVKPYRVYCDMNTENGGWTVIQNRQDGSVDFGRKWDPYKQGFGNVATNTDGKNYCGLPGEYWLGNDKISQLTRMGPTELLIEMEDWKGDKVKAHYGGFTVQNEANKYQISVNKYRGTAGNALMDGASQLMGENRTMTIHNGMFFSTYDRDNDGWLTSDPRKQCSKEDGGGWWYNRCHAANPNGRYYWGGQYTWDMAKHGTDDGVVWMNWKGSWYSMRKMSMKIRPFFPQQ
row,Structure (SMILES),inhibition
1,CCCN(CC(=O)Nc1ccc(OC)c(OC)c1)CC(=O)Nc1ccc(F)c(F)c1F,7.52% (inactive)
2,Cn1cc(-c2ccccc2)cc(C#N)c1=O,-5.81% (inactive)
3,CCc1cccc(CC)c1NC(=O)COc1ccccc1C(=O)c1cc(C#N)c(=O)n(C2CCCCC2)c1,-4.12% (inactive)
4,O=S(=O)(NCc1ccccc1Cl)c1cnc[nH]1,-4.95% (inactive)
5,Cn1c(SCC(=O)NC2CCCCC2)nnc1-c1ccc(N)cc1,1.64% (inactive)
6,Cc1cc(C)c2nc(NC(=O)C3CCCO3)sc2c1 (stereo not given),15.3% (active)
7,Cc1cccc(C)c1N1CCN(S(=O)(=O)N2CCOCC2)CC1,-1.95% (inactive)
8,O=C(Nc1ccc(Cl)cc1)Nc1ccc(Oc2cccnc2)nc1,-12.2% (inactive)
9,CCn1nnc2cc(C(=O)Nc3ccc(C(=O)OC(C)C)cc3)ccc21,-3.39% (inactive)
10,Cc1ccccc1OCC(=O)NCC(=O)OCC(=O)c1ccc2ccccc2c1,-2.48% (inactive)
11,Cc1ccc(C(=O)NC2CCN(C(=O)Nc3ccccc3Cl)CC2)cc1,0.49% (inactive)
12,O=C(NCC(F)(F)F)c1ccc(S(=O)(=O)NCCc2ccc3c(c2)OCCO3)cc1,0.28% (inactive)
13,Cc1noc(C)c1CSCC(=O)Nc1ccc(Br)cc1Cl,-5.8% (inactive)
14,N#CC(=C1SC=CS1)c1nc(-c2ccccc2)cs1,4.25% (inactive)
15,CC(=O)N1CCCN(C2=Nc3ccccc3Sc3ccccc32)CC1,-3.1% (inactive)
16,CCc1ccc(NC(=O)CN2CCC(C(=O)c3ccc(OC)cc3)CC2)cc1,3.02% (inactive)
17,COc1ccc(NC(=O)C2=NNC(=O)CC2)cc1S(=O)(=O)N1CCCCC1,3.03% (inactive)
18,Cc1noc(C)c1-c1nc(CSc2ccc(Cl)cc2)no1,-2.98% (inactive)
19,O=C(NCc1nnc(SCC(=O)N2CCCCCC2)o1)c1ccc(F)cc1,4% (inactive)
20,O=C(NCCCNc1ccc([N+](=O)[O-])cc1Cl)c1ccccc1F,0.76% (inactive)
21,COCCNc1nc2nonc2nc1N(C)Cc1ccc(C)cc1,-1.67% (inactive)
22,Cc1ccc(C(=O)Cc2nnc(C)s2)cc1,-0.99% (inactive)
23,O=c1[nH]n(-c2ccc([N+](=O)[O-])cc2)c(=O)c2ccccc12,27.3% (active)

row,Structure (SMILES),inhibition
1,COc1ccc(-c2c(C)nn3c(N4CCC(C(=O)N5CCCCC5)CC4)cc(C)nc23)cc1OC,-3.53% (inactive)
2,Cc1ccc(CNC(=O)Cc2cn(C)c3ccccc23)cc1,-3.12% (inactive)
3,CCN(CC)C(=O)CC[C@@H]1CC[C@]2(CCCN(S(=O)(=O)C3CCCCC3)C2)O1,-5.4% (inactive)
4,O=C(Nc1nsc(-c2ccccc2)n1)c1ccncc1,1.55% (inactive)
5,Cc1ccc(-c2nc(C)sc2CC(=O)OCC(=O)Nc2c(F)cccc2F)cc1,4.3% (inactive)
6,CCOC(=O)N1CCN(Cc2nc3cc(NC(=O)CC)ccc3n2CC)CC1,-8.37% (inactive)
7,C/C(N)=C(/C#N)C(=O)COC(=O)CNS(=O)(=O)c1ccc(C)cc1,4.06% (inactive)
8,COc1ccc(C(CNC(=O)c2ccc(OCc3cscn3)cc2)N2CCCC2)cc1 (stereo not given),2.19% (inactive)
9,Cc1cc(C)c2nc(N3CCC(C(=O)NCCN4CCOCC4)CC3)sc2c1,-1.61% (inactive)
10,CCOC(=O)N1CCC(NC(=O)C(NS(=O)(=O)c2ccc3c(c2)CCN3C(=O)CC)C(C)C)CC1 (stereo not given),0.83% (inactive)
11,CONc1nc2nonc2nc1NOC,15.3% (active)
12,CCc1cc(-c2nnc(SCC(=O)NC3CC3)n2C)cs1,18.6% (active)
13,O=C(CCl)NNc1cccc(Cl)n1,30.8% (active)
14,Cc1cc(=O)oc(C)c1C(=O)Nc1cnc2ccccc2c1,-3.11% (inactive)
15,CCOC(=O)N1CCN(S(=O)(=O)c2ccc(-n3cnnn3)cc2)CC1,7.12% (inactive)
16,CCOc1cccc(-c2nnc(SCC(=O)NC3CC3)n2C)c1,6.34% (inactive)
17,COc1ccccc1C(=O)COC(=O)CSCC(=O)Nc1cc(C)on1,0.48% (inactive)
18,Cc1nc(-c2ccc(F)cc2)c(CC(=O)N2CCN(S(=O)(=O)c3ccc(F)cc3)CC2)s1,-5.03% (inactive)
19,CN(Cc1ccccc1)C(=O)CCC1CCN(C(=O)c2ccco2)CC1,-1.06% (inactive)
20,Cc1ccc(Nc2nc(CSc3nnc(-c4ccncc4)n3-c3ccccc3C)cs2)cc1,-3.59% (inactive)
21,COc1ccc(N(CC(=O)NC2CCCCC2)S(=O)(=O)c2c(C)[nH]c(=O)[nH]c2=O)cc1,6% (inactive)
22,O=C(COC(=O)c1ccc(F)cc1F)Nc1ncccn1,2.94% (inactive)
23,O=C(c1c(F)cccc1F)N1CCN(c2ncc(Br)cn2)CC1,-1.65% (inactive)

row,Structure (SMILES),inhibition
1,Oc1ccc(N=Cc2sc3ccccc3c2Cl)cc1,36.1% (active)
2,C=C(C)CSc1nnc(-c2ccc(C)cc2)n1N,2.43% (inactive)
3,Cc1nnc2n1N=C(c1ccc3c(c1)NC(=O)CO3)CS2,0.86% (inactive)
4,CC(C)(C)OC(=O)C[C@@H]1C/C=C\C[C@@H](CC(=O)N[C@@H](CO)Cc2ccccc2)C(=O)N2CCC[C@H]2COC1=O,-2.9% (inactive)
5,Cc1cc([N+](=O)[O-])nn1Cc1ccc(F)cc1,-0.46% (inactive)
6,O=S(=O)(Nc1ccc(-n2cnnn2)cc1)c1ccc(Cl)cc1,-1.46% (inactive)
7,O=C(NCCNc1ccccc1[N+](=O)[O-])c1ccccc1F,16.1% (active)
8,Cc1c(C(=O)N(C)CCc2cnn(C)c2)oc2c(F)cccc12,3.62% (inactive)
9,COc1ccc(NS(=O)(=O)c2cc3c(cc2C)N(C(C)=O)CCO3)cc1,-0.74% (inactive)
10,C[C@H]([C@@H](O)[C@@H](O)[C@@H](C)C(C)(C)C)[C@H]1CC[C@H]2C3CC[C@H]4C[C@H](OS(=O)(=O)O)[C@@H](OS(=O)(=O)O)C[C@]4(C)[C@H]3CC[C@]12C (stereo not given in full),3.35% (inactive)
11,N#Cc1ccc(S(=O)(=O)NCC(=O)OCC(=O)NCCc2ccccc2)cc1,-8.48% (inactive)
12,O=C(Cc1c(Cl)cccc1Cl)NC1CC1,6.01% (inactive)
13,C[C@@H]1ON(C)[C@H]2C[C@H]3c4cc(N5CCN(C)CC5)ccc4CCN3C(=O)[C@@H]12,-3.94% (inactive)
14,O=c1c2ccccc2nc2n1C(CSCc1cccc(C(F)(F)F)c1)CS2 (stereo not given),2.51% (inactive)
15,CSc1ccccc1OCc1cc(C(=O)N2C[C@H]3CC[C@H]2C3)no1,8.52% (inactive)
16,CN1c2ccc(C=O)c3c(C=O)ccc(c23)N(C)C1(C)C,29.5% (active)
17,NS(=O)(=O)c1ccc(NC(=O)/C=C/c2ccccc2Cl)cc1,-10.6% (inactive)
18,Cc1cc2cc(CNC(=O)c3ccc(S(=O)(=O)N4CCOCC4)cc3)ccc2[nH]1,16% (active)
19,O=C(CN1C(=O)NC2(CCCCCC2)C1=O)NCc1cccs1,-0.57% (inactive)
20,CCc1nc2c(OCc3ccc(C(F)(F)F)cc3)cccn2c1N(C)C(=O)CC(C)C,3.22% (inactive)
21,COc1ccc(Nc2nc(-c3ccccc3)cs2)cc1,16.7% (active)
22,COCC(C)n1c(C)cc(C(=O)COc2ccc(C)nc2[N+](=O)[O-])c1C (stereo not given),2.28% (inactive)
23,O=C(NCCCn1ccnc1)C1CCCN(S(=O)(=O)c2cc(Cl)ccc2Cl)C1 (stereo not given),1.05% (inactive)

row,Structure (SMILES),inhibition
1,O=C(NCc1ccccc1Cl)C1CCN(c2ncnc3c2nc2n3CCCCC2)CC1,-4.73% (inactive)
2,Cc1nnsc1C(=O)NCc1c(F)cccc1Cl,2.62% (inactive)
3,CCCNC(=O)c1cc(C2CCCN(C(=O)c3ccc4c(c3)CCO4)C2)on1 (stereo not given),2.19% (inactive)
4,CCc1nc2ccccc2c(C(=O)OC2CCCCC2=O)c1C (stereo not given),-0.37% (inactive)
5,COc1ccc(CNc2c(CO)cnc3c2cnn3C)cc1,-2.59% (inactive)
6,CCC1CCCCN1S(=O)(=O)Cc1ccccc1Cl (stereo not given),-7.39% (inactive)
7,CC(C)CSc1nnc(-c2cccnc2)n1Cc1ccccc1,-2.2% (inactive)
8,O=C(CN1CCc2ccccc2C1)Nc1cccc(S(=O)(=O)N2CCOCC2)c1,4.91% (inactive)
9,COc1ccc(N2C(=O)NC(NS(=O)(=O)c3ccc(Cl)cc3)(C(F)(F)F)C2=O)cc1 (stereo not given),16.5% (active)
10,CC(CNS(=O)(=O)c1ccc(Br)cc1)CN(C)C (stereo not given),-0.63% (inactive)
11,C[C@@H]1CN([C@H](C)CO)C(=O)CCCn2cc(nn2)CO[C@H]1CN(C)S(=O)(=O)c1ccc(Oc2ccccc2)nc1,-1.11% (inactive)
12,CSC1=NN(c2ccccc2)CN(c2ccccc2)N1C,-0.87% (inactive)
13,Cc1cccc(NS(=O)(=O)c2cc(Cl)ccc2Cl)n1,1.49% (inactive)
14,Cc1ccc(NC(=O)CN2CCc3ccccc3C2)cc1,15.8% (active)
15,COc1ccc(Nc2nc(-c3cccnc3)nc3ccccc23)cn1,15.3% (active)
16,CC(C)(C)c1cc(=O)n2c(nc3ccccc32)[nH]1,-1.54% (inactive)
17,CN(C)c1cccc(NC(=O)c2ccc(-c3ccc(F)c(F)c3)c3ccoc23)c1,-0.65% (inactive)
18,CCC1C(=O)NCCN1C(=O)c1ccc2nc(Cc3ccc(OC)cc3)oc2c1 (stereo not given),15.8% (active)
19,Cc1cc2nc3c(=O)[nH]c(=O)nc-3n(C[C@H](O)[C@H](O)[C@H](O)CO)c2cc1C,16.3% (active)
20,CC(C)Nc1ccc(-n2nc3ccccc3[n+]2[O-])cc1,-1.03% (inactive)
21,O=C(NCc1ccccc1)c1ccc(CNc2c(N3CCCC3)c(=O)c2=O)cc1,-2.33% (inactive)
